Source: PubChem BioAssay (EPA / NIEHS)
Calls of active or inactive are those of the source. Rule for the calls: active = hit-call score of the fitted dose curve at least 0.9, where 1 is the maximum; inactive = score below 0.9.

What was measured:
Conditions in all cases: mRNA level, 48 h; actives raise or lower the signal
[1] = read-out: Cytochrome P450 7A1 (Homo sapiens) (UniProt P22680); experiment: LTEA_HepaRG_CYP7A1: Life Technologies and Expression Analysis (LTEA) Assay for Cytochrome P450 7A1 (CYP7A1) using HepaRG (AID 2283496)
Procedure, shortened: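 HepaRG cells plated 48 h, then switched to serum-free induction medium and exposed in duplicate for 48 h to 8-point half-log series from 100 uM in 0.5% DMSO. CYP7A1 mRNA by qRT-PCR (TaqMan), normalized to ACTB/GAPDH/POLR2A; bidirectional fit versus DMSO.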

[2] = read-out: Glutathione S-Transferase (GSTA2), GSTA2 (gene 2939); experiment: LTEA_HepaRG_GSTA2: Life Technologies and Expression Analysis (LTEA) Assay for Glutathione S-Transferase (GSTA2) using HepaRG (AID 2283497)
Procedure, shortened: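 HepaRG, 48 h dosing, 8-pt half-log CRC from 100 uM, 0.5% DMSO vehicle, n=2; RNA → Fluidigm TaqMan qRT-PCR; GSTA2 vs ACTB/GAPDH/POLR2A; gain/loss fit vs DMSO.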

[3] = read-out: Glutamate-cysteine ligase catalytic (GCLC), GCLC (gene 2729); experiment: LTEA_HepaRG_GCLC: Life Technologies and Expression Analysis (LTEA) Assay for Glutamate-cysteine ligase catalytic (GCLC) using HepaRG (AID 2283498)
Procedure, shortened: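 Read-out is GCLC transcript level by Fluidigm-based TaqMan qRT-PCR, normalized to three housekeeping genes and fitted in both directions relative to 0.5% DMSO. Human HepaRG cells received chemicals for 48 h, up to 100 uM.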

[4] = read-out: growth arrest and DNA damage 45 (GADD45G), GADD45G (gene 10912); experiment: LTEA_HepaRG_GADD45G: Life Technologies and Expression Analysis (LTEA) Assay for growth arrest and DNA damage 45 (GADD45G) using HepaRG (AID 2283499)
Procedure, shortened: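 Human hepatic HepaRG line treated 48 h with chemicals (eight concentrations, half-log steps from 100 uM); transcript induction or repression of GADD45G scored by qRT-PCR versus DMSO vehicle.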

[5] = read-out: Glutamate-cysteine ligase regulatory (GCLM), GCLM (gene 2730); experiment: LTEA_HepaRG_GCLM: Life Technologies and Expression Analysis (LTEA) Assay for Glutamate-cysteine ligase regulatory (GCLM) using HepaRG (AID 2283500)
Procedure, shortened: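 Cells were plated, cultured 48 h, switched to serum-free induction medium, then dosed in duplicate for 48 h at eight half-log concentrations up to 100 uM. RNA was then profiled by qRT-PCR; gain or loss versus DMSO was fitted.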

[6] = read-out: Glutathione S-transferase M3 (GSTM3), GSTM3 (gene 2947); experiment: LTEA_HepaRG_GSTM3: Life Technologies and Expression Analysis (LTEA) Assay for Glutathione S-transferase M3 (GSTM3) using HepaRG (AID 2283501)
Procedure, shortened: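 Changes in GSTM3 expression, an oxidative-stress marker, were scored by bidirectional curve fitting against 0.5% DMSO vehicle. Human HepaRG cultures received chemicals for 48 h in duplicate, highest concentration 100 uM with half-log dilutions.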

[7] = read-out: Heat shock 70 kDa protein 1 (HSPA1A), gene 3303; experiment: LTEA_HepaRG_HSPA1A: Life Technologies and Expression Analysis (LTEA) Assay for Heat shock 70 kDa protein 1 (HSPA1A) using HepaRG (AID 2283502)
Procedure, shortened: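 Readout is HSPA1A transcript level by microfluidic qRT-PCR, normalized to three housekeeping genes and analysed for gain or loss of signal relative to 0.5% DMSO. Human HepaRG cultures received test chemicals for 48 h at up to 100 uM.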

[8] = read-out: 3-Hydroxy-3-Methylglutaryl-CoA Synthase 2 (HMGCS2), HMGCS2 (gene 3158); experiment: LTEA_HepaRG_HMGCS2: Life Technologies and Expression Analysis (LTEA) Assay for 3-Hydroxy-3-Methylglutaryl-CoA Synthase 2 (HMGCS2) using HepaRG (AID 2283504)
Procedure, shortened: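 Expression of HMGCS2 in human HepaRG liver cells is measured by qRT-PCR 48 h after dosing (highest 100 uM, half-log series, 0.5% DMSO). Values come from bidirectional concentration-response fitting with DMSO as baseline.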

HGF (gene 3082) = experiment: LTEA_HepaRG_HGF: Life Technologies and Expression Analysis (LTEA) Assay for Hepatocyte Growth Facto (HGF) using HepaRG (AID 2283505)
Procedure, shortened: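 Gain or loss of HGF mRNA in human HepaRG liver cells after 48 h chemical exposure; eight concentrations up to 100 uM with 0.5% DMSO vehicle, quantified by TaqMan qRT-PCR.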

[9] = read-out: Insulin Like Growth Factor 1 (IGF1), IGF1 (gene 3479); experiment: LTEA_HepaRG_IGF1: Life Technologies and Expression Analysis (LTEA) Assay for Insulin Like Growth Factor 1 (IGF1) using HepaRG (AID 2283506)
Procedure, shortened: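 HepaRG, plated 48 h, then switched to serum-free induction media; test chemical 8-pt half-log from 100 uM (0.5% DMSO), duplicate, 48 h. Lysis in RLT, TaqMan qRT-PCR, norm. ACTB/GAPDH/POLR2A. Bidirectional fit vs DMSO.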

[10] = read-out: Intercellular Adhesion Molecule 1 (ICAM1), ICAM1 (gene 3383); experiment: LTEA_HepaRG_ICAM1: Life Technologies and Expression Analysis (LTEA) Assay for Intercellular Adhesion Molecule 1 (ICAM1) using HepaRG (AID 2283507)
Procedure, shortened: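 Gain or loss of transcript in HepaRG hepatic cells is quantified by qRT-PCR after 48 h chemical exposure (up to 100 uM, half-log steps), with DMSO as baseline.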

[11] = read-out: Insulin-like growth factor-binding protein 1 (IGFBP1), IGFBP1 (gene 3484); experiment: LTEA_HepaRG_IGFBP1: Life Technologies and Expression Analysis (LTEA) Assay for Insulin-like growth factor-binding protein 1 (IGFBP1) using HepaRG (AID 2283508)
Procedure, shortened: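 mRNA induction or loss was quantified by qRT-PCR after 48 h chemical exposure of human HepaRG cells, with 0.5% DMSO as vehicle and baseline. Concentration-response over eight points up to 100 uM.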

[12] = read-out: Interleukin 6 (IL6), IL6 (gene 3569); experiment: LTEA_HepaRG_IL6: Life Technologies and Expression Analysis (LTEA) Assay for Interleukin 6 (IL6) using HepaRG (AID 2283509)
Procedure, shortened: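 HepaRG, ~100,000 cells/well, 48 h pre-culture; serum-free induction medium; cmpd 8-pt half-log from 100 uM, 0.5% DMSO, duplicate, 48 h. Lysis in RLT, TaqMan qRT-PCR; gain or loss vs DMSO.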

[13] = read-out: Interleukin 6 Receptor (IL6R), IL6R (gene 3570); experiment: LTEA_HepaRG_IL6R: Life Technologies and Expression Analysis (LTEA) Assay for Interleukin 6 Receptor (IL6R) using HepaRG (AID 2283510);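 for AC50: differentiated human HepaRG liver cells in serum-free induction medium; TaqMan qRT-PCR signal normalized to ACTB GAPDH and POLR2A housekeeping genes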
Procedure, shortened: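 Readout is IL6R transcript level by TaqMan qRT-PCR, normalized to three housekeeping genes and fitted bidirectionally against 0.5% DMSO controls. Human HepaRG cells received chemicals for 48 h in serum-free induction medium, highest concentration 100 uM.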

[14] = read-out: Potassium channel subfamily K member 1 (KCNK1), KCNK1 (gene 3775); experiment: LTEA_HepaRG_KCNK1: Life Technologies and Expression Analysis (LTEA) Assay for Potassium channel subfamily K member 1 (KCNK1) using HepaRG (AID 2283511)
Procedure, shortened: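 Gain or loss of KCNK1 mRNA is the read-out, quantified by qRT-PCR against three housekeeping genes after 48 h chemical treatment of human HepaRG liver cells. Concentrations ran from 100 uM downward in half-log steps, vehicle 0.5% DMSO.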

[15] = read-out: Keratin 19 (KRT19), KRT19 (gene 3880); experiment: LTEA_HepaRG_KRT19: Life Technologies and Expression Analysis (LTEA) Assay for Keratin 19 (KRT19) using HepaRG (AID 2283512)
Procedure, shortened: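 Gene-expression endpoint in the human liver line HepaRG after 48 h exposure to up to 100 uM test chemical with 0.5% DMSO vehicle; KRT19 mRNA by qRT-PCR, analyzed bidirectionally versus DMSO.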

[16] = read-out: Lipase C (LIPC), LIPC (gene 3990); experiment: LTEA_HepaRG_LIPC: Life Technologies and Expression Analysis (LTEA) Assay for Lipase C (LIPC) using HepaRG (AID 2283514)
Procedure, shortened: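 Read-out is LIPC transcript level by TaqMan qRT-PCR, normalized to three housekeeping genes, after 48 h chemical treatment of human HepaRG liver cells. Curves span eight concentrations topping at 100 uM; activity in either direction scored relative to 0.5% DMSO.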

[17] = read-out: Lipoprotein lipase (LPL), LPL (gene 4023); experiment: LTEA_HepaRG_LPL: Life Technologies and Expression Analysis (LTEA) Assay for Lipoprotein lipase (LPL) using HepaRG (AID 2283515)
Procedure, shortened: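 Read-out is LPL transcript level by qRT-PCR, normalized to three housekeeping genes and fitted bidirectionally against the DMSO control. Human HepaRG cells received chemicals for 48 h at up to 100 uM.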

[18] = read-out: Hypoxia-inducible factor 1-alpha (Homo sapiens) (UniProt Q16665); experiment: LTEA_HepaRG_HIF1A: Life Technologies and Expression Analysis (LTEA) Assay for Hypoxia-inducible factor 1 (HIF1A) Trancription factor using HepaRG (AID 2283503)
Procedure, shortened: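 Differentiated HepaRG cells in serum-free induction medium exposed 48 h, in duplicate, to 8-point half-log series from 100 uM in 0.5% DMSO. HIF1A mRNA measured by TaqMan qRT-PCR, normalized to ACTB/GAPDH/POLR2A, fitted bidirectionally versus DMSO.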

[19] = read-out: JUN Transcription Factor, JUN (gene 3725); experiment: LTEA_HepaRG_JUN: Life Technologies and Expression Analysis (LTEA) Assay for JUN Transcription Factor using HepaRG (AID 2283513)
Procedure, shortened: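 Cells plated 48 h, medium switched to serum-free induction medium, then dosed 48 h (100 uM top, half-log dilutions, 0.5% DMSO). RNA isolated; JUN measured by qRT-PCR against three housekeeping genes; gain or loss fitted relative to DMSO.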

Measured: AC50

Chain of Hypoxia-inducible factor 1-alpha (Homo sapiens) (Q16665 whole entry, looked up): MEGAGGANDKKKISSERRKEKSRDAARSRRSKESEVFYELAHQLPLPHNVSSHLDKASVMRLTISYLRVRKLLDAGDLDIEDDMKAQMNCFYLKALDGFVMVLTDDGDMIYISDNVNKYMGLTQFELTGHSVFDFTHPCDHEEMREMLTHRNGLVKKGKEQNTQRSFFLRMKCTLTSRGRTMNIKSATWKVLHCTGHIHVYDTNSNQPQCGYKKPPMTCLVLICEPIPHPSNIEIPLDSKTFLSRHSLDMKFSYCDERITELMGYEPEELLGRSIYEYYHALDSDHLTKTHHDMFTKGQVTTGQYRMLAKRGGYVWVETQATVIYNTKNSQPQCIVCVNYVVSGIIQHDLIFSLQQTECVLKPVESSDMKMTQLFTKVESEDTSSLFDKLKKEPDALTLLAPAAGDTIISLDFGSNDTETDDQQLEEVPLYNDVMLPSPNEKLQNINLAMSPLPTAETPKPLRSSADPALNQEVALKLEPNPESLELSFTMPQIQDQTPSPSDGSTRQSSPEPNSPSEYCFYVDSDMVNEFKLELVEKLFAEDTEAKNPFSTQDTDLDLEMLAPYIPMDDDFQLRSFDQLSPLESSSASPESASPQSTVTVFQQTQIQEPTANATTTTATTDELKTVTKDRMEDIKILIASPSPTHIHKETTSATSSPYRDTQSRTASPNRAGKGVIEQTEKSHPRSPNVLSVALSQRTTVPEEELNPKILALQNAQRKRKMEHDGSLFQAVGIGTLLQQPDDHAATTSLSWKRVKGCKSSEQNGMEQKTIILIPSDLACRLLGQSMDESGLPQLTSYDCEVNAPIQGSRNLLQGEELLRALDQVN

Brc1ccc(Oc2ccccc2)cc1
not listed: [18] | [19]
inactive: all other assays above

CS(=O)(=O)NC(=O)c1cc(Oc2ccc(C(F)(F)F)cc2Cl)ccc1[N+](=O)[O-]
active: [8] 7.76 µM
not listed: [18] | [19]
inactive: all other assays above

CC(C)COC(=O)c1ccccc1C(=O)OCC(C)C
inactive: all assays above

CCCCCCCCn1sccc1=O
active: [1] 82.2 µM | [8] 84.8 µM | HGF (gene 3082) 81.3 µM | [13] 99.3 µM | [16] 80.9 µM
not listed: [18] | [19]
inactive: all other assays above

O=C(N[C@H](c1ccccc1)[C@@H]1CN2CCC1CC2)c1c(Cl)ccc(C(F)(F)F)c1Cl
active: [1] 80.1 µM | [2] 73.7 µM | [4] 21.4 µM | [7] 73.8 µM | [8] 72.8 µM | [9] 46.2 µM | [10] 66.6 µM | [11] 34.8 µM | [12] 74.8 µM | [14] 59.7 µM | [15] 12 µM | [19] 82.4 µM | [17] 11.1 µM
inactive: [3] | [5] | [6] | HGF (gene 3082) | [13] | [16]

ClCCOCCCl
not listed: [18] | [19]
inactive: all other assays above

N#CC(Br)(Br)C(N)=O
not listed: [18]
inactive: all other assays above
